In PubChem BioAssay (NCI):
This is part of a sample that, as a whole, favours compounds with a hit. Of some 83,000 tested, about 20% had one in any assay.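 Results are percent growth after 48 hours of single-concentration exposure. 100 means growth as in untreated cells, lower positive values show inhibition; negative values down to -100 show cell death.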 A number with no mark means an inactive call. The source made the active and inactive calls. How the source made its calls: active means growth percent below 10; inactive means the rest.

Assays:
Assay in all cases: NCI-60 one-dose screen, 48 h (100 = growth as untreated, 0 = no growth, -100 = all killed)
Conditions in all cases: 10 µM
SK-MEL-2 melanoma = test system: SK-MEL-2 melanoma
EKVX NSCLC = test system: EKVX NSCLC
UO-31 renal = test system: UO-31 renal
TK-10 renal = test system: TK-10 renal
ACHN renal = test system: ACHN renal
CAKI-1 renal = test system: CAKI-1 renal
A498 renal = test system: A498 renal
CCRF-CEM leukemia = test system: CCRF-CEM leukemia
MOLT-4 leukemia = test system: MOLT-4 leukemia

Compound	growth (SK-MEL-2 melanoma)	growth (EKVX NSCLC)	growth (UO-31 renal)	growth (TK-10 renal)	growth (ACHN renal)	growth (CAKI-1 renal)	growth (A498 renal)	growth (CCRF-CEM leukemia)	growth (MOLT-4 leukemia)
C=C1CCC2C3(C)COC(c4cc(F)cc(F)c4)OC3CCC2(C)C1C/C=C1/C(=O)OCC1O (configuration not stated)	-60.8% (active)	-42.8% (active)	-97.1% (active)	-86.3% (active)	-99.6% (active)	-73.2% (active)	106%	15.1%	8.72% (active)
CC(=O)OC[C@@]1(C)C2CC[C@]3(C)C(CC=C4C5CC(C)(C)CC[C@]5(C(=O)Nc5ccccc5)CC[C@]43C)[C@@]2(C)C[C@@H](OC(C)=O)[C@@H]1OC(C)=O (some centres not stated)	35.4%	26.8%	33.1%	53.1%	34.4%	37.2%	64.6%	29.7%	24.4%
COc1ccc(Nc2nc(N)n(Cc3cccc(Br)c3)n2)cc1	-35.7% (active)	6.36% (active)	0.264% (active)	24.9%	1.18% (active)	8.17% (active)	-19.5% (active)	10.2%	9.01% (active)
N#Cc1c(NC(=O)c2ccc(C(F)(F)F)cc2)sc2c1CCC(O)=C2	8.44% (active)	16.9%	23.9%	71.9%	44.1%	31.9%	74.2%	6.68% (active)	13.8%
Cc1cc(C(F)(F)F)ccc1C(=O)Nc1sc2c(c1C#N)CCC(=O)C2	-38.4% (active)	-25.5% (active)	-98% (active)	-2% (active)	-95.9% (active)	-50.8% (active)	85.2%	6.32% (active)	2.54% (active)
COc1ccc(N(C)c2cc(C#N)nc3ccccc23)cc1N	4.88% (active)	20.5%	20.6%	76.7%	23.5%		113%	5.77% (active)	15.4%
Cc1ccc(C(=O)NCCCNc2nc(Nc3ccc(N4CCN(C)CC4)cc3)nc3ccsc23)cc1	81.8%	71.2%	56.7%		30.5%	54%	137%	4.37% (active)	
CC(=O)Nc1ccc(-n2cnc3cc(-c4ccc(O)cc4)ccc32)cc1C	19.9%	61.6%	35.5%	73.9%	43.1%	44.2%	92.1%	65.1%	64.7%
COc1ccc(OC)c(/C=N/NC(=O)c2ccc3nc(-c4ccc(Cl)cc4)[nH]c3c2)c1	103%	57.5%	68%	89.1%	46.9%	61.6%	43.8%	43.9%	41.1%
COc1cccc(/C=N/NC(=O)c2ccc3nc(-c4ccc(Cl)cc4)[nH]c3c2)c1O	-95.1% (active)	-53.8% (active)		-11.1% (active)	-34% (active)	-66.1% (active)	-69.1% (active)	-40.6% (active)	-50.4% (active)
O=c1cc(-c2ccccc2)oc2cc(OCCCCNCc3ccccc3)cc(O)c12	53.1%	25.1%	37%	78.9%	59.9%	25.7%	37.6%	2.88% (active)	-0.919% (active)
CCCCCCCCCCCCCCCCCCCC(=O)NCCc1c[nH]c2ccc(O)cc12	107%	101%	71.9%	118%	98.8%	105%	118%		71.2%
O=c1cc(-c2ccccc2)oc2cc(OCCCNCc3ccccc3)cc(O)c12	-81.4% (active)	8.87% (active)	-9.86% (active)		3.03% (active)	-24% (active)	-14.5% (active)	10.1%	-13% (active)
Cc1ccc(-c2ccc(SCC(=O)Nc3ccc(Cl)c(C(F)(F)F)c3)nn2)cc1	12.8%	36.7%		59.8%	43.4%	41.7%	80.3%	19.8%	8.91% (active)
COc1ccc2[nH]c(=O)c(CSc3cccc(N)c3)cc2c1	64%	48.7%	56.8%	72.3%	20.9%		72.6%	47.2%	41.2%
